# Measured values taken from PubChem BioAssay (NCATS).
# Inconclusive results are not listed. A call without a number means that no potency is given here. Active and inactive are the calls of the source. The call rests on the fitted dose curve; in most records, active means well fitted inhibition curve with a large enough effect; inconclusive means small, poorly fitted or top-dose-only effect; inactive means flat fitted curve, though single readings scatter.
# Legend:
# Experiment in all cases: qHTS profiling for inhibitors of Plasmodium falciparum proliferation (AID 504749); further: nearly all actives have a fitted effect of over 60% in size
# Settings in all cases: P. falciparum in erythrocytes, SYBR Green DNA, 72 h; series mostly up to 28.7 µM
# CP192 = system: CP192
# Method in brief: (§1)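 Each compound contacts P. falciparum-infected red blood cells for 72 h at 37 C; lysis buffer (Tris, EDTA, saponin, Triton X, SYBR Green I) is added and fluorescence measured next morning; values normalized to controls.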
# CP194 = system: CP194
# Method in brief: as §1
# CP201 = system: CP201
# Method in brief: as §1
# CP211 = system: CP211
# Method in brief: as §1
# CP215 = system: CP215
# Method in brief: as §1
# CP217 = system: CP217
# Method in brief: as §1
# CP237 = system: CP237
# Method in brief: as §1
# CP238 = system: CP238
# Method in brief: as §1
# CP247 = system: CP247
# Method in brief: as §1
# CP250 = system: CP250
# Method in brief: as §1
# CP252 = system: CP252
# Method in brief: as §1
# CP256 = system: CP256
# Method in brief: as §1
# CP260 = system: CP260
# Method in brief: as §1
# CP262 = system: CP262
# Method in brief: as §1
# CP265 = system: CP265
# Method in brief: as §1
# CP266 = system: CP266
# Method in brief: as §1
# CP268 = system: CP268
# Method in brief: as §1
# CP269 = system: CP269
# Method in brief: as §1
# CP286 = system: CP286
# Method in brief: as §1
# CP291 = system: CP291
# Method in brief: as §1
# Potency means the concentration at half of the fitted maximal effect.
Structure (SMILES),Potency (CP192),Potency (CP194),outcome (CP201),Potency (CP211),Potency (CP215),Potency (CP217),Potency (CP237),outcome (CP238),Potency (CP247),outcome (CP250),outcome (CP252),outcome (CP256),outcome (CP260),outcome (CP262),Potency (CP265),outcome (CP266),outcome (CP268),outcome (CP269),outcome (CP286),outcome (CP291)
CC(=O)c1ccc(S(=O)(=O)NC(=O)NC2CCCCC2)cc1,inactive,inactive,inactive,inactive,inactive,inactive,inactive,inactive,inactive,inactive,inactive,inactive,inactive,inactive,inactive,inactive,inactive,inactive,inactive,inactive
CCCCCN(C)CCC(O)(P(=O)(O)O)P(=O)(O)O,inactive,inactive,inactive,inactive,inactive,inactive,inactive,inactive,inactive,inactive,inactive,inactive,inactive,inactive,inactive,inactive,inactive,inactive,inactive,inactive
C[C@@H](O)[C@H]1C(=O)N2C(C(=O)O)=C(S[C@@H]3CN[C@H](C(=O)N(C)C)C3)[C@H](C)[C@H]12,inactive,inactive,inactive,inactive,inactive,inactive,inactive,inactive,inactive,inactive,inactive,inactive,inactive,inactive,inactive,inactive,inactive,inactive,inactive,inactive
O=C1Nc2ccc(Cl)cc2C(C#CC2CC2)(C(F)(F)F)O1 (centres undefined),inactive,,inactive,inactive,,inactive,inactive,inactive,inactive,inactive,inactive,inactive,inactive,inactive,inactive,,inactive,inactive,inactive,inactive
CC/C(=C(\c1ccccc1)c1ccc(OCCN(C)C)cc1)c1ccccc1,inactive,,,,,11.2 µM (active),,,,,,,,inactive,,inactive,,,,
CCN(CC)C(=O)c1ccc(O)c(OC)c1,inactive,inactive,inactive,inactive,inactive,inactive,inactive,inactive,inactive,inactive,inactive,inactive,inactive,inactive,inactive,inactive,inactive,inactive,inactive,inactive
O=C(O)c1cc(-c2ccccc2)nc2ccccc12,inactive,inactive,inactive,inactive,inactive,inactive,inactive,inactive,inactive,inactive,inactive,inactive,inactive,inactive,inactive,,inactive,inactive,inactive,inactive
CC1=C(/C=C/C(C)=C/C=C/C(C)=C/C(=O)Nc2ccc(O)cc2)C(C)(C)CCC1,9.53 µM (active),13.5 µM (active),,10.7 µM (active),10.7 µM (active),,,,7.94 µM (active),,,inactive,,,,,,,,
O=C1NCC2(CCN(CCc3ccccc3)CC2)O1,inactive,inactive,inactive,inactive,inactive,inactive,inactive,inactive,inactive,inactive,inactive,inactive,,inactive,inactive,inactive,inactive,inactive,inactive,inactive
O=C(O)Cc1cccc2ccccc12,inactive,inactive,inactive,inactive,inactive,inactive,inactive,inactive,inactive,inactive,inactive,inactive,inactive,inactive,inactive,inactive,inactive,inactive,inactive,inactive
COc1ccc(Cc2nccc3cc(OC)c(OC)cc23)cc1OC,inactive,inactive,inactive,inactive,,inactive,inactive,inactive,,inactive,inactive,inactive,inactive,inactive,inactive,inactive,inactive,inactive,inactive,inactive
O=C(NCCN1CCOCC1)c1ccc(Cl)cc1,inactive,inactive,inactive,inactive,inactive,inactive,inactive,inactive,inactive,inactive,inactive,inactive,inactive,inactive,inactive,inactive,inactive,inactive,inactive,inactive
CC1(C)O[C@H]2C[C@@H]3[C@H]4CCC5=CC(=O)C=C[C@]5(C)[C@@]4(F)[C@@H](O)C[C@]3(C)[C@]2(C(=O)CO)O1,inactive,inactive,inactive,inactive,inactive,inactive,inactive,inactive,inactive,inactive,inactive,inactive,inactive,inactive,inactive,,inactive,inactive,inactive,inactive
CC(=O)N[C@@H](CS)C(=O)O,inactive,inactive,inactive,inactive,inactive,inactive,inactive,inactive,inactive,inactive,inactive,inactive,inactive,inactive,inactive,inactive,inactive,inactive,inactive,inactive
CCN(CC)CCOC(=O)c1ccc(N)cc1,inactive,inactive,inactive,inactive,inactive,inactive,inactive,inactive,inactive,inactive,inactive,inactive,inactive,inactive,inactive,inactive,inactive,inactive,inactive,inactive
Cc1cnc(C(=O)O)c[n+]1[O-],inactive,inactive,inactive,inactive,inactive,inactive,inactive,inactive,inactive,inactive,inactive,inactive,,inactive,inactive,,inactive,inactive,inactive,inactive
CCCNC(=O)NS(=O)(=O)c1ccc(Cl)cc1,inactive,inactive,inactive,inactive,inactive,inactive,inactive,inactive,inactive,inactive,inactive,inactive,inactive,inactive,inactive,inactive,inactive,inactive,inactive,inactive
CCN1CCC[C@H]1CNC(=O)c1cc(S(N)(=O)=O)ccc1OC,inactive,inactive,inactive,inactive,inactive,inactive,inactive,inactive,inactive,inactive,inactive,inactive,inactive,inactive,inactive,inactive,inactive,inactive,inactive,inactive
O=C(O)c1c(Cl)c(Cl)c(Cl)c(Cl)c1-c1c2cc(I)c(=O)c(I)c-2oc2c(I)c(O)c(I)cc12,inactive,inactive,inactive,inactive,inactive,inactive,inactive,inactive,inactive,inactive,inactive,inactive,inactive,inactive,inactive,inactive,inactive,inactive,inactive,inactive
CC(=O)CCCCn1c(=O)c2c(ncn2C)n(C)c1=O,inactive,inactive,inactive,inactive,inactive,inactive,inactive,inactive,inactive,inactive,inactive,inactive,inactive,inactive,inactive,inactive,inactive,inactive,inactive,inactive
CN(C)CCC(c1ccccc1)c1ccccn1 (centres undefined),,,inactive,inactive,,inactive,inactive,inactive,inactive,inactive,inactive,inactive,inactive,inactive,12.6 µM (active),inactive,,,inactive,
Cc1cccc(C)c1OCC(C)N (centres undefined),inactive,,inactive,inactive,inactive,inactive,6.31 µM (active),inactive,inactive,inactive,inactive,inactive,inactive,inactive,,,,,inactive,
NCCS,inactive,inactive,inactive,inactive,inactive,inactive,inactive,inactive,inactive,inactive,inactive,inactive,inactive,inactive,inactive,inactive,inactive,inactive,inactive,inactive
Clc1ccc(Cn2c(CN3CCCC3)nc3ccccc32)cc1,inactive,inactive,inactive,inactive,,inactive,,inactive,inactive,inactive,inactive,inactive,,inactive,inactive,inactive,inactive,inactive,inactive,inactive
O=C1NC(=O)C(c2ccccc2)(c2ccccc2)N1,inactive,inactive,inactive,inactive,inactive,inactive,inactive,inactive,inactive,inactive,inactive,inactive,inactive,inactive,inactive,inactive,inactive,inactive,inactive,inactive
CCOC(=O)O[C@]1(C(=O)OCCl)CC[C@@H]2[C@H]3CCC4=CC(=O)C=C[C@]4(C)[C@@H]3[C@@H](O)C[C@@]21C,inactive,inactive,inactive,inactive,,inactive,inactive,inactive,inactive,inactive,inactive,inactive,inactive,inactive,inactive,,inactive,inactive,inactive,inactive
COCCCCC(=NOCCN)c1ccc(C(F)(F)F)cc1,inactive,,,,,,,,,,,,,,,,,,,
CCN(CC)CCNC(=O)c1ccc(N)cc1,inactive,inactive,inactive,inactive,inactive,inactive,inactive,inactive,inactive,inactive,inactive,inactive,inactive,inactive,inactive,inactive,inactive,inactive,inactive,inactive
